Inconclusive results are not listed. Calls of active or inactive are those of the source. Calls follow the shape of the dose curve; as a rule, active = well fitted curve in the direction sought with a large enough effect; inconclusive = small, poorly fitted or top-dose-only effect, or another doubt; inactive = no such curve, though single readings can be large or run the other way.
Assay: qHTS for Inhibitors of the vitamin D receptor (VDR): Hit Validation using a Texas Red Assay (AID 602201)
Settings: VDR coregulator binding, Texas Red fluorescence polarization, agonist-bound VDR ligand-binding domain; series mostly up to 57.1 µM; activity, negative = inhibition: at the top concentration
Source text: The vitamin D receptor (VDR) is a ligand-activated transcription factor and is partially responsible for the regulation of the endocrine system. This includes the transcriptional regulation of genes involved in the production of the parathyroid hormone (PTH) and the regulation of the blood calcium level. High levels of PHT can cause hypercalcemia in the case of primary and tertiary hyperparathyroidism. The VDR-mediated gene regulation, activated by its ligand 1,25-dihydroxyvitamin D3 (1,25-(OH)2D3), is governed by the recruitment of coactivators. Our hypothesis is that small molecules, with the ability to inhibit the interaction between VDR and certain coactivators, are able to selectively modulate VDR-mediated transcription. Our long term objective is the application these VDR-coactivator inhibitors to study the role of VDR-coactivator binding for specific VDR regulated genes. Ultimately, these molecules can be developed into new treatments for hypercalcemic hyperparathyroidism. No small molecule or non-peptide inhibitors are known for the VDR-coactivator interaction.
In a collaboration between the University of Wisconsin, Milwaukee and the NIH Chemical Genomics Center (NCGC) a HTS-compatible enzymatic assay was developed. The assay uses fluorescence polarization as its read-out to measure the inhibition between VDR and coregulator peptide SRC2-3 exerted by small molecules. This assay was used to screen the NIH Molecular Libraries Small Molecule Repository (MLSMR). The HTS assay detects polarization at 665 nm emitted by the Alexa Fluor 647 dye. This validation assay detects polarization of the emission from Texas-Red at 615 nm.
NIH Chemical Genomics Center [NCGC]
NIH Molecular Libraries Probe Centers Network [MLPCN]
Assay Submitter (PI): Alexander Arnold, University of Wilwaukee
Four microliter of either 1.5 uM VDR-LBD, […], and 7 nM Texas Red (all final concentrations) in columns 1, 2, and 5 to 48 or 7 nM Texas Red in columns 3 and 4 are dispensed into black medium-binding solid bottom Greiner plates. Both solutions are kept at 4 deg C and protected from light and dispensed using a Kalypsys dispenser. Then 23nl of compounds and controls are added with Kalypsys pintool. The control is 26.5 mM CBT358 (final concentration of 151 uM) and the compounds' final range in concentration is 457 nM - 114 uM. Plate is centrifuged at 1000 RPM for 15 seconds to remove any residual bubbles. The plate is then incubate at ambient room temperature for 2 hours. It is then read on the Envision for a fluorescent polarization read-out (Ex 595 nm/Em 615 nm)
% is scaled to controls: 0 for no effect and ±100 for the full control effect; potency is read from the fitted curve at half-maximal effect.

SMILES | Potency | activity, negative = inhibition
CC1=NOC(=O)/C1=C\c1ccc(-c2ccc(Br)cc2)o1 | 3.16 µM (active) | –
Cc1[nH]n(-c2ncc(-c3ccccc3)s2)c(=O)c1C(c1ccc(Br)cc1)C(C#N)C#N (stereo not given) | – | 24.5% (inactive)
Cc1ccc(/C(O)=C2/C(=O)C(=O)OC2c2ccc(Cl)cc2)cc1 (stereo not given) | 7.08 µM (active) | –
COc1cc([N+](=O)[O-])ccc1-c1ccc(/C=C2\C(=O)ON=C2c2ccccc2)o1 | 3.16 µM (active) | –
O=C1C(Cl)=C(NS(=O)(=O)c2ccc([N+](=O)[O-])cc2)C(=O)c2ccccc21 | – | 1.09% (inactive)
O=S(=O)(Nc1cc2nc3ccccc3nc2n1Cc1ccccc1)c1ccc(Cl)cc1 | – | -0.582% (inactive)
O=[N+]([O-])c1c(Nc2ccccn2)cc(Cl)c2nonc12 | – | -17.4% (inactive)
CC(C)(C)c1ccc(-n2nc(C#N)c(Cl)cc2=O)cc1 | 15.8 µM (active) | –
O=C(O)c1cc(Nc2cc(Cl)c3nonc3c2[N+](=O)[O-])ccc1O | – | -7.01% (inactive)
Cc1oc2c(c1C(=O)c1ccccc1)C(=O)C(=O)c1ccccc1-2 | 3.98 µM (active) | –
CC1=NN(c2cccc(C(=O)O)c2)C(=O)/C1=C\C=C/c1ccccc1 | 5.62 µM (active) | –
COc1cc(/C=C2/C(=O)c3cccc([N+](=O)[O-])c3C2=O)c(Br)cc1O | – | 4.56% (inactive)
CC1=NOC(=O)/C1=C\c1ccc(-c2ccccc2Br)o1 | – | -1.62% (inactive)
O=C(NNc1cc(Br)c(O)c(Br)c1)c1ccccc1 | 25.1 µM (active) | –
COc1ccc(S(=O)(=O)Nc2cc(SCC(=O)O)c(O)c3ccccc23)cc1 | 3.55 µM (active) | –
Cc1[nH]n(-c2ncc(-c3ccccc3)s2)c(=O)c1C(c1ccc(Cl)cc1)C(C#N)C#N (stereo not given) | – | 8.57% (inactive)
CCOC(=O)COc1ccc(Br)cc1/C=C/c1[nH]c(=O)[nH]c(=O)c1[N+](=O)[O-] | – | 21.7% (inactive)
CC1=C(CO)C(=O)OC([C@@H](C)C2CC[C@H]3C4C[C@H]5O[C@]56[C@@H](O)C=CC(=O)[C@]6(C)C4CC[C@]23C)C1 (stereo not given in full) | 11.2 µM (active) | –
Cc1ccc(C(=O)/C=C/c2cc(Br)cc(Br)c2O)o1 | – | -12.8% (inactive)
O=C(O)c1ccc2c(c1)C(=O)N(c1ccc(/C=C/C(=O)c3ccccc3)cc1)C2=O | – | 4.55% (inactive)
O=C(NC1(O)C(=O)c2ccccc2C1=O)c1ccccc1 | 6.31 µM (active) | –
COc1ccc(-c2cc(N)n(S(=O)(=O)c3c(F)c(F)c(F)c(F)c3F)n2)cc1OC | 20 µM (active) | –
COc1ccc2c(c1)Cc1sc(NC(=O)c3cccc(C)c3)nc1-2 | 10 µM (active) | –
O=C1ON=C(c2ccccc2)/C1=C/c1ccc(-c2ccccc2[N+](=O)[O-])o1 | 4.47 µM (active) | –
O=C(NC1(O)C(=O)c2ccccc2C1=O)c1c(Cl)cccc1Cl | 3.98 µM (active) | –

Reference: PubChem BioAssay (NCATS)
